Source: PubChem (Broad Institute)
STK33 kin inh: human STK33 kinase inhibition | Q9BYT3 | ADP-Glo luminescence, MBP substrate | inhibition, % at 12.5 µM | 0.44% of 27,000 active; in the data active = inhibition above about 20%; inconclusive = no clear call, values can overlap the other calls
Target sequence (Q9BYT3 whole entry, looked up): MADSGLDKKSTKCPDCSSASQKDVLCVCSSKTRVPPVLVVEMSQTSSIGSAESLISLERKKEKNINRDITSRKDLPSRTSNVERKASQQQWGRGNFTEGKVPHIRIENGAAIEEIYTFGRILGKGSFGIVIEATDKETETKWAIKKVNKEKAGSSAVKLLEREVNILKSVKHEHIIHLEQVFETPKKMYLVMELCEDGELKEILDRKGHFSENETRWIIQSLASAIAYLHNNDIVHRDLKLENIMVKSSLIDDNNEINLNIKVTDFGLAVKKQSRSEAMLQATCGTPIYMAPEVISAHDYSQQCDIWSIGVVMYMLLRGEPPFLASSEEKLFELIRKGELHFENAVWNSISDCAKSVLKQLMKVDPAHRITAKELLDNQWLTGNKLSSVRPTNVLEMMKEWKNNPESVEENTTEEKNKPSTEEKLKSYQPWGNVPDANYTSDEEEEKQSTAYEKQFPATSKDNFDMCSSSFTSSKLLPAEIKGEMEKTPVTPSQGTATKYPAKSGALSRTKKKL
PD-1 reverse act: reversal of PD-1 mediated T-cell inhibition; primary human CD4 T cells, PD-L1 beads, CellTiter-Glo 96 h; activation, % (no concentration beside the values); 29,000 tested, under 10 active; AID 2316; call rule not given here;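 also: 0% = median vehicle wells and 100% = positive control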
NOMO-1 viab: STK33 inhibitor candidate reducing NOMO-1 cell viability; 7.5% of 37,000 active; NOMO-1 AML viability, CellTiter-Glo luminescence, 72 h; inhibition, % (test concentration not listed); in the data active = inhibition above about 80%; inconclusive = no clear call, values can overlap the other calls
* hit, by the source's call; u = inconclusive; x = not tested or not shown. Many of the other results were omitted from the sample, so hits are more common in it than they were.

SMILES | STK33 kin inh | PD-1 reverse act | NOMO-1 viab
CCC(=O)NC(c1ccco1)c1cc(Cl)c2cccnc2c1O (stereo unspecified) | x | 0.2 | 126.1*
N#Cc1c(NC(=O)CN2CCN(Cc3ccccc3)CC2)sc2c1CCCC2 | 1.0 | x | 6.5
c1ccc(-c2oc3ncnc(NCCN4CCOCC4)c3c2-c2ccccc2)cc1 | 2.5 | -4.3 | 39.3
COc1cc(CC2COC(c3ccc(O)c(OC)c3)C2COC2OC(CO)C(O)C(O)C2O)ccc1O (stereo unspecified) | -3.1 | x | x
CC(=O)CSc1nnc(-c2cccnc2)o1 | 7.2 | x | 11.2
O=C1C(=O)N(Cc2ccc(Cl)c(Cl)c2)c2ccccc21 | 1.9 | -14.3 | 96.7*
C[C@H]1CN([C@@H](C)CO)C(=O)Cc2cc(NC(=O)Nc3ccc(F)cc3)ccc2O[C@@H]1CN(C)S(=O)(=O)c1ccc(F)cc1 | -2.2 | -0.4 | 24.9
O=C(Nc1ccc(Cl)cc1Cl)C1CC(=O)n2ncnc2N1 (stereo unspecified) | -0.6 | 1.0 | 12.9
O=C(c1cccs1)N1CCCn2c(SCc3ccccc3)nnc21 | x | -0.2 | 9.1
CCCCCCC/C=C/C(=O)CCc1ccc(O)c(OC)c1 | -7.6 | -0.3 | 116.4*
CCn1c(SCC(=O)Nc2ccccc2C)nnc1-c1ccc(Br)cc1 | -5.4 | 3.2 | 24.9
O=C(CCN1CCN(CCO)CC1)N1c2ccccc2Sc2ccc(C(F)(F)F)cc21 | -0.9 | x | 16.5
Cc1ccccc1-c1cc(C(=O)NCCCn2cc(Br)cn2)c2ccccc2n1 | -1.3 | x | 6.6
C[C@@H]1CN([C@@H](C)CO)C(=O)c2cc(NC(=O)Nc3ccc(C(F)(F)F)cc3)ccc2O[C@@H]1CN(C)S(=O)(=O)c1ccccc1 | 2.4 | -1.1 | 89.9*
COc1ccc(OCCSc2nc3ccccc3n2C)cc1 | x | -0.6 | 2.6
C[C@H]1CN([C@@H](C)CO)C(=O)c2cc(NS(=O)(=O)c3ccccc3)ccc2O[C@@H]1CN(C)Cc1ccc(-c2ccccc2)cc1 | 2.3 | -1.9 | 87.4*
Cc1ccc(CC(c2nc3ccccc3[nH]2)C(C)c2nc3ccccc3[nH]2)cc1 (stereo unspecified) | 3.4 | x | 90.9*
COc1ccccc1C(=O)Nc1sc2c(c1C(=O)NCc1ccco1)CCCC2 | 3.8 | 2.0 | 91.1*
O=C(CSc1nnc(-c2ccccc2)n1-c1ccccc1)Nc1cccc(Br)c1 | 13.1 | x | u
COc1cc(-c2oc3cc(O)cc(O)c3c(=O)c2O[C@@H]2O[C@H](CO)[C@@H](O)[C@H](O)[C@H]2O)ccc1O[C@@H]1O[C@H](CO)[C@@H](O)[C@H](O)[C@H]1O | -6.6 | 1.1 | -2.6
C[C@H](CO)N1C[C@H](C)[C@@H](CN(C)Cc2ccc(C(F)(F)F)cc2)Oc2c(NC(=O)Nc3ccccc3)cccc2C1=O | x | x | 92.8*
c1ccc2[nH]c(-c3nc4ccccc4s3)nc2c1 | x | -3.2 | 127.0*
C[C@@H]1CN([C@@H](C)CO)C(=O)c2cccc(NC(=O)c3nc4ccccc4s3)c2O[C@@H]1CN(C)Cc1ccc2c(c1)OCO2 | x | -2.4 | 90.3*
COc1ccc(NC(=O)CSc2nc3c(cc2C#N)CCCCC3)cc1 | 4.2 | -1.2 | 10.1
O=C(NCc1ccco1)C1CC(c2ccccc2O)=NO1 (stereo unspecified) | 1.9 | x | 19.5
SMILES | STK33 kin inh | PD-1 reverse act | NOMO-1 viab
C[C@@H]1CN([C@H](C)CO)C(=O)c2cc(NC(=O)Nc3ccc4c(c3)OCO4)ccc2O[C@H]1CN(C)Cc1ccc(C(=O)O)cc1 | x | -0.1 | 29.8
C[C@H](CO)N1C[C@H](C)[C@@H](CN(C)Cc2ccc3c(c2)OCO3)Oc2ccc(NC(=O)Nc3cccc4ccccc34)cc2C1=O | x | -1.3 | 42.6
Oc1c(C(Nc2ccccn2)c2cccc(F)c2)cc(Cl)c2cccnc12 (stereo unspecified) | 1.2 | x | 113.0*
O=C(Oc1cccc2ccccc12)c1ccccc1 | x | -1.2 | 40.2
O=S1(=O)NC(=NCCCCO)c2ccccc21 | -0.3 | x | 22.3
CCn1c(SCC(=O)Nc2ccc(Cl)c(Cl)c2)nnc1-c1cc2cccc(OC)c2o1 | 2.5 | x | 99.8*
C[C@H]1CN([C@@H](C)CO)C(=O)Cc2cc(NS(=O)(=O)c3ccc(F)cc3)ccc2O[C@@H]1CN(C)Cc1ccc(Cl)c(Cl)c1 | 0.5 | -1.8 | 57.3
COCCOC(=O)N1C(=O)[C@@]2(c3ccccc31)[C@H](C(=O)NC[C@H](O)c1ccccc1)[C@H]1C(=O)O[C@H](c3ccccc3)[C@H](c3ccccc3)N1[C@@H]2c1ccc(OCCO)cc1 | 5.5 | x | x
Cc1sc2nc3c4ccccc4c(N4CCC(C)CC4)nn3c(=O)c2c1C | x | -0.1 | 25.6
CC(=O)OC(C)(C)/C=C/C(=O)[C@](C)(O)[C@H]1C(O)C[C@@]2(C)[C@@H]3CC=C4[C@@H](C=C(O[C@@H]5O[C@H](CO)[C@@H](O)[C@H](O)[C@H]5O)C(=O)C4(C)C)[C@]3(C)C(=O)C[C@]12C (stereo partly specified) | -0.8 | 0.2 | 117.1*
O=C(c1cccc(Cl)c1)N1CCOCC1 | 0.7 | 4.2 | 4.5
C/C(=N\O)C12CC3(C)CC(C)(CC(C)(C3)C1)C2 | x | -2.2 | 120.2*
COc1ccc(NC(=O)CSc2nccc(C)n2)cc1 | -1.4 | x | 18.0
Cc1ccc(S(=O)(=O)Nc2ccc3c(c2)C(=O)N([C@H](C)CO)C[C@H](C)[C@@H](CN(C)Cc2ccc(C(F)(F)F)cc2)OCCCC[C@@H](C)O3)cc1 | 2.4 | x | 112.1*
O=S(=O)(NC[C@@H]1CCCN(Cc2cccc(OCCO)c2)C1)c1ccc(Cl)cc1 | 8.9 | x | x
CC1(C)CC(=O)C2=C(C1)Nc1ccccc1N(C(=O)C(F)(F)F)C2c1ccc(Cl)cc1Cl (stereo unspecified) | x | -0.4 | 86.6*
Cc1ccc(Cl)cc1NC(=O)CC(C(=O)O)N(C)C (stereo unspecified) | 0.6 | 1.4 | 3.2
C[C@@H]1CC[C@H](O)/C=C/C(=O)O[C@H](C)CC[C@H](O)/C=C/C(=O)O1 | -2.2 | -1.0 | 107.9*
COC(=O)C1c2c(oc3cc(CO)cc(O)c3c2=O)C=CC1O (stereo unspecified) | 2.9 | -13.3 | 107.3*
O=C(CSc1n[nH]c(-c2ccc(Cl)cc2)n1)Nc1ccccc1Cl | 7.6 | -7.4 | 44.1
C[C@@H]1CN([C@H](C)CO)C(=O)c2cc(NC(=O)Nc3ccc(F)cc3)ccc2O[C@H]1CN(C)Cc1ccc(Cl)c(Cl)c1 | 0.3 | 1.4 | 15.0
C[C@@H]1CCCCO[C@H](CN(C)CC2CCCCC2)[C@@H](C)CN([C@H](C)CO)C(=O)c2cc(NS(=O)(=O)c3ccc(Cl)cc3)ccc2O1 | -1.4 | -6.3 | u
COc1ccc(OC)c(NC(=O)COc2ccc3c(-c4ccccc4)cc(=O)oc3c2)c1 | 2.2 | 2.1 | -7.8
CC(=O)c1c(C)nc(-c2ccc(Cl)cc2)nc1NC(=O)Cc1ccccc1 | -11.9 | -2.6 | 37.9
CCOc1ccc(C(=O)c2oc3ccccc3c2NC(=O)c2cc(OC)c(OC)c(OC)c2)cc1 | 1.8 | 1.4 | 26.6
Cc1ccccc1NC(=O)CSc1nnc(C23CC4CC(CC(C4)C2)C3)o1 | -1.1 | -1.8 | 17.5
COc1ccc(C(=O)Nc2ccc(C(=O)NCc3ccco3)cc2)cc1 | -0.6 | x | 27.6
c1cn2c3c(n1)CCCc3c1cc(C3CCCCC3)ccc12 | x | -0.2 | 122.9*
CC(=O)O[C@@H]1[C@@H](OC(=O)/C=C/c2ccccc2)[C@@H](OC(=O)/C=C/c2ccccc2)[C@H](O[C@H]2[C@@H]3C=CO[C@@H](O[C@@H]4O[C@H](CO)[C@@H](O)[C@H](O)[C@H]4O)[C@@H]3[C@@]3(CO)O[C@@H]23)O[C@H]1C | -0.6 | 1.3 | 23.9
